The results in this text go back to PubChem BioAssay (Tox21).

Values joined by “and” are separate entries in the source; they are usually repeats but may differ in a detail not shown here. Identical values can stand only once. Results filed as inconclusive are left out. Active and inactive are the calls of the source. Unless noted, calls follow the shape of the full dose curve.

Experiment [1] is described as follows: Nuclear factor erythroid 2-related factor 2/antioxidant responsive element (Nrf2/ARE) small molecule agonists: qHTS cell viability counter screen in human keratinocytes (AID 1919968; active = well fitted curve in the direction sought with a large enough effect in the repeat runs; an effect the other way counts as inactive or inconclusive; also: nearly all actives have a fitted effect of over 55% in size; also: potency is read from the fitted curve at half-maximal effect). An outline of the steps: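 Seed 1,500 KeratinoSens cells per well, then incubate 5 h at 37 C/5% CO2. Add compounds in DMSO and incubate 23 h. Add CellTiter-Fluor, wait 1 h and read fluorescence.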
In general terms: qHTS replaces the single test concentration by a dilution series.

A short description of experiment [2]: Nuclear factor erythroid 2-related factor 2/antioxidant responsive element (Nrf2/ARE) small molecule agonists: luciferase reporter gene qHTS assay in human keratinocytes (AID 1919969; also: nearly all actives have a fitted effect of over 35% in size; also: potency is read from the fitted curve at half-maximal effect). (In general: A reporter such as luciferase makes a cellular process visible.)
Experiment [3] addresses Gonadotropin-releasing hormone receptor (Homo sapiens) (UniProt P30968). The experiment in a line: Human gonadotropin-releasing hormone receptor (GnRHR) small molecule agonists, calcium flux assay in GnRHR-HEK293 cells (AID 1920063). Also: nearly all actives have a fitted effect of over 35% in size. An outline of the steps:
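Cells: HEK293 stably expressing human GnRHR. Steps: overnight (18 h) culture, 1 h calcium dye loading at 37 C, compound addition, kinetic fluorescence read at 480/540 nm. Each compound tested at 15 concentrations in triplicate.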
Background: A change in cytosolic calcium serves as a functional read-out for many receptors and channels.

In experiment [4] the target is KiSS-1 receptor (Homo sapiens) (UniProt Q969F8). Briefly: Human kisspeptin (KISS1R) small molecule agonists, calcium flux assay in KISS1R-HEK293 cells (AID 1920064; active = well fitted curve in the direction sought with a large enough effect in the repeat runs; an effect the other way counts as inactive or inconclusive). An outline of the steps:
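Cells plated and incubated 18 h; dye added, 1 h at 37 C; compounds in DMSO pinned in; signal read at 480/540 nm every second for 3 min. Each compound tested at 15 concentrations in triplicate.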

Experiment [5] is described as follows: G protein-coupled receptor (GPCR) small molecule agonists, calcium flux assay: HEK293 wild type cell line counter screen (AID 1920065). An outline of the steps: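 Counter-screen of the Tox21 10K library for non-specific calcium release: dye-loaded cells received compounds in DMSO and were monitored by kinetic fluorescence (480/540 nm, 3 min). Fifteen concentrations, run in triplicate.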

Experiment [6] in a line: p53 small molecule agonists, cell-based qHTS assay with human liver microsomes (AID 1963577).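 Also: p53 response element beta-lactamase reporter cells with liver microsomes plus NADPH.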 An outline of the steps: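 With metabolic activation: human liver microsomes (0.5 mg/mL final) plus NADPH (0.5 mg/mL final) added alongside compounds to p53RE-bla cells; 16 h 37 C exposure; beta-lactamase read by LiveBLAzer fluorescence.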
The nature of experiment [7]: p53 small molecule agonists, cell-based qHTS assay with rat liver microsomes: qHTS cell viability counter screen (AID 1963580). Also: nearly all actives have a fitted effect of over 45% in size. An outline of the steps: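 p53RE-bla HCT-116 cells (4,000/well) rested 5 h at 37 C, then given Tox21 compounds in DMSO with rat liver microsomes (0.5 mg/mL final) plus NADPH (0.5 mg/mL final) for 16 h at 37 C. Viability read by CellTiter-Glo luminescence after 30 min at room temperature.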

Experiment [8] in a line: p53 small molecule agonists, cell-based qHTS assay: qHTS cell viability counter screen (AID 1963581). Also: nearly all actives have a fitted effect of over 45% in size. An outline of the steps: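 Cells: HCT-116 with p53 response element-driven beta-lactamase. Treatment: 16 h, 37 C, compounds in DMSO. Read: CellTiter-Glo luminescence after 30 min RT.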
Experiment [9] is described as follows: p53 small molecule agonists, cell-based qHTS assay (AID 1963582; active = well fitted activation curve with a large enough effect in the signal ratio in the repeat runs, not every such curve was filed as active; the % refers to the signal ratio). The essentials: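 Quantitative HTS in p53RE-bla cells: after a 5 h settling period, compounds delivered in DMSO were left on cells for 16 h at 37 C, and reporter induction was measured as fluorescence following 2 h substrate loading.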
Experiment [10] has as its target 5-hydroxytryptamine receptor 2A (Homo sapiens) (UniProt P28223). Briefly: 5-hydroxytryptamine receptor 2A (HTR2A) small molecule antagonists, cell-based qHTS assay (AID 1963586). Also: nearly all actives have a fitted effect of over 45% in size. An outline of the steps: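 Antagonist-mode intracellular calcium assay: DOI (4 nM) added after 5 min compound pre-incubation at room temperature to dye-loaded HTR2A-CHO cells. Fluorescence followed for 3 min, sampled every second.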

Experiment [11] shares this target. The experiment in a line: 5-hydroxytryptamine receptor 2A (HTR2A) small molecule agonists, cell-based qHTS assay (AID 1963587). Also: nearly all actives have a fitted effect of over 30% in size. An outline of the steps: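 HTR2A-CHO cells, plated 18 h at 37 C/5% CO2, dye-loaded 1 h at 37 C; compounds in DMSO added by pin tool (agonist mode). Intracellular calcium flux read as kinetic fluorescence on FDSS over 2 min at 1 s intervals.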

Experiment [12] deals with Muscarinic acetylcholine receptor M1 (Homo sapiens) (UniProt P11229). The experiment in a line: Cholinergic receptor muscarinic 1 (CHRM1) small molecule antagonists, cell-based qHTS assay (AID 1963588). Also: nearly all actives have a fitted effect of over 40% in size. An outline of the steps:
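CHRM1-CHO calcium-flux assay, antagonist mode. Cells were seeded 18 h, dye-loaded 1 h at 37 C and given compound for 5 min at RT, then acetylcholine was added at 50nM. FDSS fluorescence was read 3 min; 15 concentrations, three runs.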

Experiment [13] has the same target. The experiment in a line: Cholinergic receptor muscarinic 1 (CHRM1) small molecule agonists, cell-based qHTS assay (AID 1963589). Also: nearly all actives have a fitted effect of over 35% in size. An outline of the steps: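 Agonist-mode qHTS in CHO cells stably carrying human muscarinic M1. Intracellular calcium is tracked by fluorescence every second after compound transfer; each compound runs at 15 concentrations in three independent runs.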

Experiment [14] can be described thus: cAMP Responsive Elements (CRE) small molecule antagonists, cell-based qHTS assay (AID 1963591; active = well fitted inhibition curve with a large enough effect in the signal ratio in the repeat runs, not every such curve was filed as active; the % refers to the signal ratio). The essentials:
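Antagonist mode: test compounds are co-incubated with the adenylyl cyclase activator NKH477 (0.25 uM final) on CRE-bla HEK293T cells for 3 h at 37 °C, followed by LiveBLAzer substrate loading.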

Experiment [15] has as its target Beta-2 adrenergic receptor (Homo sapiens) (UniProt P07550). The experiment in a line: Adrenergic beta2 receptor (ADRB2) small molecule antagonists, cell-based qHTS assay (AID 1963592). Also: series mostly up to about 92 µM; nearly all actives have a fitted effect of over 50% in size. An outline of the steps: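 Cells (CHO, stable ADRB2 overexpression) incubated 18-20hr at 37C; compounds added from DMSO; agonist mix (1nM isoproterenol, 100uM IBMX, 25uM Ro-20-1724) added; 0.5hr RT; d2-cAMP and anti-cAMP-cryptate added; 1hr RT; 665/615 nm read.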

For experiment [16] the target is unchanged. The experiment in a line: Adrenergic beta2 receptor (ADRB2) small molecule agonists, cell-based qHTS assay (AID 1963593).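 Also: CHO cells stably overexpressing human ADRB2.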 The essentials:
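CHO cells stably over-expressing ADRB2 were plated overnight at 37C, then dosed with compounds plus a stimulation mix containing 100uM IBMX and 25uM Ro-20-1724 for 0.5hr at room temperature. cAMP was measured by HTRF competition, 1hr.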

For experiment [17], the target named is D(2) dopamine receptor (Homo sapiens) (UniProt P14416). The experiment in a line: Dopamine D2 receptor (DRD2) small molecule agonists, cell-based qHTS assay (AID 1963594). Also: nearly all actives have a fitted effect of over 35% in size. The essentials: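 HEK293 cells stably expressing DRD2 were cultured 24 h at 37 C, then given Ro20-1724 (0.1 mM final) and compounds for 10 min at room temperature. NKH477 (200nM) was then added for 30 min. cAMP was read by HTRF.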

Experiment [18] in a line: p53 small molecule agonists, cell-based qHTS assay with human liver microsomes: qHTS cell viability counter screen (AID 1963579). Also: nearly all actives have a fitted effect of over 45% in size. Also: potency is read from the fitted curve at half-maximal effect. An outline of the steps: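 Metabolic activation used human liver microsomes and NADPH, both 0.5 mg/mL final, over 16 hours at 37 C on p53RE-bla cells (4,000/well). Cytotoxicity measured by CellTiter-Glo luminescence, 30 min at room temperature.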

The nature of experiment [19]: cAMP Responsive Elements (CRE) small molecule agonists, cell-based qHTS assay (AID 1963590). An outline of the steps: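 Agonist mode qHTS in CRE-bla HEK 293T cells: compounds dosed from DMSO for 3 h at 37 C/5% CO2, followed by LiveBLAzer B/G FRET substrate for 2 h at room temperature.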
The target in experiment [20] is D(2) dopamine receptor (Homo sapiens) (UniProt P14416). The experiment in a line: Dopamine D2 receptor (DRD2) small molecule antagonists, cell-based qHTS assay (AID 1963595; active = well fitted inhibition curve with a large enough effect in the signal ratio in the repeat runs, with a control signal flat; the % refers to the signal ratio). An outline of the steps: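 DRD2-HEK293; 0.1 mM Ro20-1724; cpd 10 min RT; NKH477 200 nM + quinpirole 12 nM, 30 min RT; HTRF cAMP (cAMP-d2/anti-cAMP cryptate), 665/620 nm ratio after 1 h.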

5-hydroxytryptamine receptor 2A (Homo sapiens), sequence (P28223 whole entry, looked up): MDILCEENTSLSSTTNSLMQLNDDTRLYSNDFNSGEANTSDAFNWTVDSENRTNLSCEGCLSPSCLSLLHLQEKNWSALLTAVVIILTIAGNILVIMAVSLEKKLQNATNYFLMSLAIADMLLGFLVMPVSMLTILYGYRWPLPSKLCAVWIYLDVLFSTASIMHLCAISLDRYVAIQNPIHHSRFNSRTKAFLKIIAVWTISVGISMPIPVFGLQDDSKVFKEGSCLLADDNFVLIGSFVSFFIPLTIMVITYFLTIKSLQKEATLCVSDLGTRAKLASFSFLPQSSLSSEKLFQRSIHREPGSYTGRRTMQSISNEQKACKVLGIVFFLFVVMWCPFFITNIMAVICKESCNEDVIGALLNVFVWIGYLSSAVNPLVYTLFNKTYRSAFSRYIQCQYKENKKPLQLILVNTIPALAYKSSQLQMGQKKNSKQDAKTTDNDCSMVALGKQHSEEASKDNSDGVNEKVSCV
KiSS-1 receptor (Homo sapiens), sequence (Q969F8 whole entry, looked up): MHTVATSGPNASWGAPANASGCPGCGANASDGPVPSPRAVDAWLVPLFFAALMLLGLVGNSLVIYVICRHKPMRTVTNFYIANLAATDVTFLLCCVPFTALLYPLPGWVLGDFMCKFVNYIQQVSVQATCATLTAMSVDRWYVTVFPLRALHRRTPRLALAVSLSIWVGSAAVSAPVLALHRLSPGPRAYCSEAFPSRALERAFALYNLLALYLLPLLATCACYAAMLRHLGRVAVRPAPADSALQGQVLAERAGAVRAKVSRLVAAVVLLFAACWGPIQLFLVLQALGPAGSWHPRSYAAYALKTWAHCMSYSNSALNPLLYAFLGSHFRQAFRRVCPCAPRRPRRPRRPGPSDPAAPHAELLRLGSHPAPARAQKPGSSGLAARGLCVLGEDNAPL
Muscarinic acetylcholine receptor M1 (Homo sapiens), sequence (P11229 whole entry, looked up): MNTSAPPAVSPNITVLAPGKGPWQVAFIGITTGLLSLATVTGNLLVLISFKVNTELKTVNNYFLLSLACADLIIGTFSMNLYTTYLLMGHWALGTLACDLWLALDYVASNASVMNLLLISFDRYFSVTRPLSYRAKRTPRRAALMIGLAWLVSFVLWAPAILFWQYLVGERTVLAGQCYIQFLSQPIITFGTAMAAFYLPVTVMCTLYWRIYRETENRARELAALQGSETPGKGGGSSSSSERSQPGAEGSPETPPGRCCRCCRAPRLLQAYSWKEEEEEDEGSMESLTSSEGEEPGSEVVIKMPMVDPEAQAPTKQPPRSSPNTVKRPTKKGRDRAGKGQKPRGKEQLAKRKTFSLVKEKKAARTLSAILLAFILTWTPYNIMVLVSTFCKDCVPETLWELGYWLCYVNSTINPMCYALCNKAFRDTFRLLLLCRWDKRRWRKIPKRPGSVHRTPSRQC
Beta-2 adrenergic receptor (Homo sapiens), sequence (P07550 whole entry, looked up): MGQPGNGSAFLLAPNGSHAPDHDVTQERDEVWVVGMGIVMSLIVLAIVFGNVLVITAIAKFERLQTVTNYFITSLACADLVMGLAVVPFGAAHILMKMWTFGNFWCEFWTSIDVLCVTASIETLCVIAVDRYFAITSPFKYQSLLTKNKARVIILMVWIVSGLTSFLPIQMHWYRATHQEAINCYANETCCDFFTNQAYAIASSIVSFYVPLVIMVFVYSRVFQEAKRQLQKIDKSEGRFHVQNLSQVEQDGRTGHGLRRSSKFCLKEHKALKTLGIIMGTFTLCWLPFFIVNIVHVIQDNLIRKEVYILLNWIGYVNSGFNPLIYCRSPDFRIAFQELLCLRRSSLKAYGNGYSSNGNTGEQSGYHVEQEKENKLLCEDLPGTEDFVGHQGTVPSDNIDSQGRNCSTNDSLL
D(2) dopamine receptor (Homo sapiens), sequence (P14416 whole entry, looked up): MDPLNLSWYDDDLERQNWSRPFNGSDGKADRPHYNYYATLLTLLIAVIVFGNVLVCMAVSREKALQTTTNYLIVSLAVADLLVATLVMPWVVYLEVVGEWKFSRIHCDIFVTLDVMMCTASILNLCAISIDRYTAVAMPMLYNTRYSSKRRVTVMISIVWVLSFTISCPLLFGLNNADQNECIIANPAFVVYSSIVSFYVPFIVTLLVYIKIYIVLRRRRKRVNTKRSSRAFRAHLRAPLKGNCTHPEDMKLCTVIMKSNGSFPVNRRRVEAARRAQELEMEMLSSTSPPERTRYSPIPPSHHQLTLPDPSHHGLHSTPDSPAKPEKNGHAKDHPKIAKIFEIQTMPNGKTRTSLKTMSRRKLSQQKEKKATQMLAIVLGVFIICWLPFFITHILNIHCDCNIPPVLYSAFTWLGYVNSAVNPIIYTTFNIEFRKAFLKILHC
Gonadotropin-releasing hormone receptor (Homo sapiens), sequence (P30968 whole entry, looked up): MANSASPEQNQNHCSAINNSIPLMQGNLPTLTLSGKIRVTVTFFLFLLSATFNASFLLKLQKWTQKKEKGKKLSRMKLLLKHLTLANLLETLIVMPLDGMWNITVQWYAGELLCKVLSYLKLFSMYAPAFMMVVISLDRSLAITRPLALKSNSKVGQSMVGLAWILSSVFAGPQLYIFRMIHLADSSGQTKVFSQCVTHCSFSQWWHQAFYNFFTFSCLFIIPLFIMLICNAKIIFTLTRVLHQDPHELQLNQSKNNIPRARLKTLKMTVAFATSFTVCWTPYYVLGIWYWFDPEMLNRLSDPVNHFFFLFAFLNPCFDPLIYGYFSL

Turning to `CC(=O)C(C)C`, the Potency result in experiment [1], in experiment [2], in [3], in experiment [4], in experiment [5] and in [6] was “inactive” each time. Further, the Potency entry in experiment [7], in experiment [8], in experiment [9], in experiment [10], in experiment [11] and in experiment [12] was “inactive” in each case. In addition, the Potency result in [13], in experiment [14], in experiment [15], in [16] and in [17] was “inactive” throughout.
For `CCCOC(=O)NCCCN(C)C`, the Potency result in experiment [1], in experiment [2], in experiment [3], in [4], in [5] and in experiment [6] was “inactive” in each case. For the same compound, the Potency result in experiment [18], in experiment [8], in [9], in [10], in [11] and in [19] was “inactive” in each case. Besides, the Potency entry in experiment [14], in experiment [15], in [16], in [17] and in [20] was “inactive” each time.
Regarding `O=C(O)c1ccc(O)cc1`, the Potency entry in experiment [1], in experiment [2], in experiment [3], in [4], in experiment [5] and in experiment [6] was “inactive” in each case. In addition, the Potency result in [7], in experiment [8], in [9], in [10], in [11] and in [12] was “inactive” in each case. Besides, the Potency result in experiment [13], in experiment [19], in [14], in experiment [15], in experiment [16] and in experiment [17] was “inactive” each time. For the same compound, the Potency entry in [20] was “inactive”.
On to `CCCCCC(N)=O`, for which the Potency entry in [1], in [2], in experiment [3], in experiment [4], in experiment [5] and in experiment [6] was “inactive” each time. For the same compound, the Potency result in experiment [18], in experiment [7], in experiment [8], in experiment [9], in experiment [10] and in [11] was “inactive” throughout. For the same compound, the Potency entry in [12], in experiment [13], in experiment [19], in experiment [14], in experiment [15] and in experiment [17] was “inactive” each time. Also, the Potency result in experiment [20] is “inactive”.
For the compound `CCc1cccc(O)c1`, the Potency entry in experiment [1], in [2], in experiment [3], in experiment [4], in experiment [5] and in experiment [6] was “inactive” in each case. Besides, the Potency entry in experiment [18], in experiment [7], in [8], in [9], in [10] and in [11] was “inactive” throughout. The Potency entry in [12], in [13], in [19], in [14], in experiment [16] and in experiment [17] was “inactive” in each case. Further, the Potency entry in [20] was “inactive”.
For `c1cnc2c(c1)ccc1cccnc12`, the Potency is 3.89 µM (active) and 6.11 µM (active) and 7.7 µM (active) in experiment [1]; 9.69 µM (active) in [2]; 36.7 µM (active) in experiment [18]. Besides, the Potency entry in experiment [3], in [4], in experiment [5], in [6], in experiment [8] and in experiment [10] was “inactive” each time. For the same compound, the Potency result in experiment [11], in experiment [12], in experiment [13], in experiment [19], in experiment [15] and in experiment [16] was “inactive” throughout. Moreover, the Potency result in [17] and in experiment [20] was “inactive” in each case.
In the case of `C[N+](C)(C)CCCCCC[N+](C)(C)C`, the Potency entry in experiment [1], in [2], in [3], in experiment [4], in experiment [5] and in [6] was “inactive” each time. Also, the Potency result in [7], in [8], in [9], in [10], in experiment [11] and in experiment [12] was “inactive” each time. Further, the Potency entry in experiment [13], in [19], in [15], in experiment [16], in experiment [17] and in experiment [20] was “inactive” each time.
